# The supplement of paper PMC4466140
# Experiments:
# Test in all cases: SPOT peptide array binding signal intensity (averaged, normalized) (arbitrary units (background-subtracted, floor 0; scale differs between SH3 domains)); higher = stronger binding of the SH3 domain to the peptide
# AgAbp1 = molecular target: AgAbp1
# In short: (§1)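 SH3 domains from four yeast species were expressed as GST fusions in E. coli BL21(DE3) and purified on glutathione Sepharose. Each was incubated at 10 μg/ml overnight at 4°C in TBS-based blocking buffer on cellulose membranes bearing synthetic 15-mer peptides, in which serines replaced cysteines. Bound protein was detected with anti-GST antibody, an HRP anti-mouse secondary and luminol, then imaged and quantified with Genespotter. The binding signal is the normalized, background-subtracted spot intensity averaged over replicates, in arbitrary units that are not the same from one domain to another.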
# AgBbc1 = molecular target: AgBbc1
# In short: as §1
# AgBem1-D1 = molecular target: AgBem1-D1
# In short: as §1
# AgBzz1-D1 = molecular target: AgBzz1-D1
# In short: as §1
# AgBzz1-D2 = molecular target: AgBzz1-D2
# In short: as §1
# AgCyk3 = molecular target: AgCyk3
# In short: as §1
# AgFus1 = molecular target: AgFus1
# In short: as §1
# AgHof1 = molecular target: AgHof1
# In short: as §1
# AgHse1 = molecular target: AgHse1
# In short: as §1
# AgLsb1 = molecular target: AgLsb1
# In short: as §1
# AgLsb4 = molecular target: AgLsb4
# In short: as §1
# AgMyo5 = molecular target: AgMyo5
# In short: as §1
# AgNbp2 = molecular target: AgNbp2
# In short: as §1
# AgRvs167 = molecular target: AgRvs167
# In short: as §1
# AgSho1 = molecular target: AgSho1
# In short: as §1
# AgSla1-D1-D2 = molecular target: AgSla1-D1-D2
# In short: as §1
# AgSla1-D3 = molecular target: AgSla1-D3
# In short: as §1
# CaAbp1-D1 = molecular target: CaAbp1-D1
# In short: as §1
# CaAbp1-D2 = molecular target: CaAbp1-D2
# In short: as §1
# CaBbc1 = molecular target: CaBbc1
# In short: as §1
# CaBem1-D1 = molecular target: CaBem1-D1
# In short: as §1
# CaBzz1-D1 = molecular target: CaBzz1-D1
# In short: as §1
# CaBzz1-D2 = molecular target: CaBzz1-D2
# In short: as §1
# CaCyk3 = molecular target: CaCyk3
# In short: as §1
# CaFus1 = molecular target: CaFus1
# In short: as §1
# CaHof1 = molecular target: CaHof1
# In short: as §1
# CaHse1 = molecular target: CaHse1
# In short: as §1
# CaLsb1 = molecular target: CaLsb1
# In short: as §1
# CaLsb4 = molecular target: CaLsb4
# In short: as §1
# CaMyo5 = molecular target: CaMyo5
# In short: as §1
# CaNbp2 = molecular target: CaNbp2
# In short: as §1
# CaRvs167 = molecular target: CaRvs167
# In short: as §1
# CaRvs167-3 = molecular target: CaRvs167-3
# In short: as §1
# CaSho1 = molecular target: CaSho1
# In short: as §1
# CaSla1-D1-D2 = molecular target: CaSla1-D1-D2
# In short: as §1
# CaSla1-D3 = molecular target: CaSla1-D3
# In short: as §1
# ScAbp1 = molecular target: ScAbp1
# In short: as §1
# ScBbc1 = molecular target: ScBbc1
# In short: as §1
# ScBem1-D1 = molecular target: ScBem1-D1
# In short: as §1
# ScBzz1-D1 = molecular target: ScBzz1-D1
# In short: as §1
# ScBzz1-D2 = molecular target: ScBzz1-D2
# In short: as §1
# ScCyk3 = molecular target: ScCyk3
# In short: as §1
# ScFus1 = molecular target: ScFus1
# In short: as §1
# ScHof1 = molecular target: ScHof1
# In short: as §1
# ScHse1 = molecular target: ScHse1
# In short: as §1
# ScLsb1 = molecular target: ScLsb1
# In short: as §1
# ScLsb2 = molecular target: ScLsb2
# In short: as §1
# ScLsb3 = molecular target: ScLsb3
# In short: as §1
# ScLsb4 = molecular target: ScLsb4
# In short: as §1
# ScMyo3 = molecular target: ScMyo3
# In short: as §1
# ScMyo5 = molecular target: ScMyo5
# In short: as §1
# ScNbp2 = molecular target: ScNbp2
# In short: as §1
# ScPex13 = molecular target: ScPex13
# In short: as §1
# ScRvs167 = molecular target: ScRvs167
# In short: as §1
# ScSho1 = molecular target: ScSho1
# In short: as §1
# ScSla1-D1-D2 = molecular target: ScSla1-D1-D2
# In short: as §1
# ScSla1-D3 = molecular target: ScSla1-D3
# In short: as §1
# SpAbp1-D1 = molecular target: SpAbp1-D1
# In short: as §1
# SpBbc1 = molecular target: SpBbc1
# In short: as §1
# SpBzz1-D1 = molecular target: SpBzz1-D1
# In short: as §1
# SpBzz1-D2 = molecular target: SpBzz1-D2
# In short: as §1
# SpCyk3 = molecular target: SpCyk3
# In short: as §1
# SpHof1 = molecular target: SpHof1
# In short: as §1
# SpHof1-2 = molecular target: SpHof1-2
# In short: as §1
# SpHof1-3 = molecular target: SpHof1-3
# In short: as §1
# SpHse1 = molecular target: SpHse1
# In short: as §1
# SpLsb1 = molecular target: SpLsb1
# In short: as §1
# SpLsb4 = molecular target: SpLsb4
# In short: as §1
# SpMyo1 = molecular target: SpMyo1
# In short: as §1
# SpNbp2 = molecular target: SpNbp2
# In short: as §1
# SpPex13 = molecular target: SpPex13
# In short: as §1
# SpRvs167 = molecular target: SpRvs167
# In short: as §1
# SpSla1-D1-D2 = molecular target: SpSla1-D1-D2
# In short: as §1
# SpSla1-D3 = molecular target: SpSla1-D3
# In short: as §1
binder,measurement,setting,value
RRRIAYPFYPFKKLG,SPOT peptide array binding signal intensity,AgAbp1,69
same,SPOT peptide array binding signal intensity,AgBbc1,≤ 0
same,SPOT peptide array binding signal intensity,AgBem1-D1,22
same,SPOT peptide array binding signal intensity,AgBzz1-D1,32.5
same,SPOT peptide array binding signal intensity,AgBzz1-D2,9
same,SPOT peptide array binding signal intensity,AgCyk3,1
same,SPOT peptide array binding signal intensity,AgFus1,337
same,SPOT peptide array binding signal intensity,AgHof1,8.75
same,SPOT peptide array binding signal intensity,AgHse1,914
same,SPOT peptide array binding signal intensity,AgLsb1,1.5
same,SPOT peptide array binding signal intensity,AgLsb4,19.5
same,SPOT peptide array binding signal intensity,AgMyo5,1.75
same,SPOT peptide array binding signal intensity,AgNbp2,124
same,SPOT peptide array binding signal intensity,AgRvs167,6.5
same,SPOT peptide array binding signal intensity,AgSho1,79
same,SPOT peptide array binding signal intensity,AgSla1-D1-D2,22
same,SPOT peptide array binding signal intensity,AgSla1-D3,≤ 0
same,SPOT peptide array binding signal intensity,CaAbp1-D1,482
same,SPOT peptide array binding signal intensity,CaAbp1-D2,238
same,SPOT peptide array binding signal intensity,CaBbc1,0.25
same,SPOT peptide array binding signal intensity,CaBem1-D1,23
same,SPOT peptide array binding signal intensity,CaBzz1-D1,21
same,SPOT peptide array binding signal intensity,CaBzz1-D2,9.5
same,SPOT peptide array binding signal intensity,CaCyk3,1
same,SPOT peptide array binding signal intensity,CaFus1,672
same,SPOT peptide array binding signal intensity,CaHof1,0.5
same,SPOT peptide array binding signal intensity,CaHse1,47.8
same,SPOT peptide array binding signal intensity,CaLsb1,≤ 0
same,SPOT peptide array binding signal intensity,CaLsb4,15
same,SPOT peptide array binding signal intensity,CaMyo5,0.25
same,SPOT peptide array binding signal intensity,CaNbp2,565
same,SPOT peptide array binding signal intensity,CaRvs167,13.3
same,SPOT peptide array binding signal intensity,CaRvs167-3,62.5
same,SPOT peptide array binding signal intensity,CaSho1,486
same,SPOT peptide array binding signal intensity,CaSla1-D1-D2,≤ 0
same,SPOT peptide array binding signal intensity,CaSla1-D3,2.5
same,SPOT peptide array binding signal intensity,ScAbp1,103
same,SPOT peptide array binding signal intensity,ScBbc1,≤ 0
same,SPOT peptide array binding signal intensity,ScBem1-D1,16
same,SPOT peptide array binding signal intensity,ScBzz1-D1,6
same,SPOT peptide array binding signal intensity,ScBzz1-D2,14
same,SPOT peptide array binding signal intensity,ScCyk3,38.5
same,SPOT peptide array binding signal intensity,ScFus1,230
same,SPOT peptide array binding signal intensity,ScHof1,0.5
same,SPOT peptide array binding signal intensity,ScHse1,1700
same,SPOT peptide array binding signal intensity,ScLsb1,3.5
same,SPOT peptide array binding signal intensity,ScLsb2,4
same,SPOT peptide array binding signal intensity,ScLsb3,104
same,SPOT peptide array binding signal intensity,ScLsb4,11
same,SPOT peptide array binding signal intensity,ScMyo3,4
same,SPOT peptide array binding signal intensity,ScMyo5,≤ 0
same,SPOT peptide array binding signal intensity,ScNbp2,173
same,SPOT peptide array binding signal intensity,ScPex13,0.5
same,SPOT peptide array binding signal intensity,ScRvs167,13.3
same,SPOT peptide array binding signal intensity,ScSho1,606
same,SPOT peptide array binding signal intensity,ScSla1-D1-D2,≤ 0
same,SPOT peptide array binding signal intensity,ScSla1-D3,≤ 0
same,SPOT peptide array binding signal intensity,SpAbp1-D1,155
same,SPOT peptide array binding signal intensity,SpBbc1,1
same,SPOT peptide array binding signal intensity,SpBzz1-D1,37
same,SPOT peptide array binding signal intensity,SpBzz1-D2,≤ 0
same,SPOT peptide array binding signal intensity,SpCyk3,≤ 0
same,SPOT peptide array binding signal intensity,SpHof1,37.5
same,SPOT peptide array binding signal intensity,SpHof1-2,12.5
same,SPOT peptide array binding signal intensity,SpHof1-3,225
same,SPOT peptide array binding signal intensity,SpHse1,745
same,SPOT peptide array binding signal intensity,SpLsb1,1.5
same,SPOT peptide array binding signal intensity,SpLsb4,47
same,SPOT peptide array binding signal intensity,SpMyo1,2.5
same,SPOT peptide array binding signal intensity,SpNbp2,394
same,SPOT peptide array binding signal intensity,SpPex13,5.5
same,SPOT peptide array binding signal intensity,SpRvs167,7.33
same,SPOT peptide array binding signal intensity,SpSla1-D1-D2,≤ 0
same,SPOT peptide array binding signal intensity,SpSla1-D3,1.5
